HSP90 refold inh: HSP90 refolding inhibition in rabbit reticulocyte lysate; luciferase refolding luminescence, 3 h; inhibition, % at 5.6 µM; 290,000 tested, 0.91% active;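 active = inhibition above the screen-wide mean plus 3 SD, computed separately per campaign, cut at about 16% in these data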;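 note: 0% = DMSO wells and 100% = 60 µM geldanamycin wells; inhibitors lower the luminescence because luciferase stays unfolded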
EBV LMP1 NFkB: inhibitors of Epstein-Barr LMP1-induced NF-kappaB reporter; inhibition, % at 12.5 µM; AID 504558; LMP1-induced NF-kappaB luciferase reporter cells, luminescence; 350,000 tested, 0.69% active; in the data active = inhibition above about 41%;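 note: 0% = neutral control wells and 100% = reference inhibitor control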
HSF1 activator: increases HSF-1 driven luciferase reporter signal. NIH3T3-HGL HSF-1 luciferase reporter, MG132, 8 h; 100% = twice DMSO control signal. activation, % at 9 µM. 300,000 tested, 1.7% active. AID 504408;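 active = mean replicate activation of at least 50% with a set share of replicates each reaching 50%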;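 note: 0% = median of the neutral control wells and 100% = twice that signal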
TROY signal inh: inhibitors of TROY-dependent NF-kB signaling | Q293 LMP1-TROYcd NF-kB luciferase reporter, 4 h | AID 1347056 | 360,000 tested, 0.98% active | inhibition, % at 10 µM;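 active = compounds whose plate-normalised and pattern-corrected inhibition of the luciferase reporter signal at the single screening dose is 50% or more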
HSF1 inh: HSF1 inhibition; NIH3T3-HGL HSE-luciferase, MG132-induced, luminescence 8 h; stronger effect = lower value; activity change, negative = inhibition, % at 7.5 µM (by protocol); 300,000 tested, 0.77% active; AID 2098;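 active = more than half of replicate wells show activity change below -50%, luminescence cut by over half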;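 note: luciferase reports HSF-1 transcriptional activity via heat shock element; 0% = median of DMSO wells and -100% = zero luminescence signal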
TWEAK Fn14 block: TWEAK-Fn14 signaling inhibition; 360,000 tested, 2% active; inhibition, % at 10 µM; TWEAK-stimulated Fn14 reporter cells, luciferase luminescence, 8 h; in the data active = inhibition above about 50%
Starred values were filed as active, the others as inactive. Rows were chosen to be rich in hits. Some 4.7% of all compounds tested hit in one or more screens of this group.

What do the screens show for `Cn1c(=O)n(C)c2cc(CNC(=O)[C@H]3O[C@@H](n4ccc(=O)[nH]c4=O)[C@H](O)[C@@H]3O)ccc21`?
TROY signal inh: 3; TWEAK Fn14 block: -1

What do the screens show for `Cc1nn2c(CN(C(=O)CN3CCOCC3)c3ccccc3)nnc2c2ccccc12`?
HSP90 refold inh: 5; EBV LMP1 NFkB: -6; HSF1 activator: -63; TROY signal inh: 12; HSF1 inh: -56*; TWEAK Fn14 block: 18

What do the screens show for `O=S1(=O)CC(N2CCC(Cc3ccccc3)CC2)CN1C1CCCCC1` (stereo not given)?
TROY signal inh: -17; TWEAK Fn14 block: -4

How did CC(C)NC(=O)N(C)C[C@H]1Oc2ncc(Br)cc2C(=O)N([C@H](C)CO)C[C@@H]1C do in these assays?
EBV LMP1 NFkB: -13; TROY signal inh: -18; TWEAK Fn14 block: 10

How did C=CCN(c1ccc(F)cc1)S(=O)(=O)c1cc(C(=O)NC2CC2)ccc1Cl do in these assays?
EBV LMP1 NFkB: 5; TROY signal inh: 6; TWEAK Fn14 block: 8

What do the screens show for `CC(C)(C)OC(=O)N1CCCC1C(=O)NCCc1ccccc1` (stereo not given)?
HSP90 refold inh: -1; EBV LMP1 NFkB: -5; HSF1 activator: -1; HSF1 inh: 0; TWEAK Fn14 block: 79*

What do the screens show for `CN(C)CCCC1(c2ccc(F)cc2)OCc2cc(C#N)ccc21` (stereo not given)?
HSP90 refold inh: 1; EBV LMP1 NFkB: 54*; HSF1 activator: -11; TROY signal inh: 5; HSF1 inh: 1; TWEAK Fn14 block: 0

What do the screens show for `CN(Cc1ccc(Cl)cc1)C(CCc1ccccc1)C(=O)NC1CCCCC1` (stereo not given)?
TROY signal inh: 3; TWEAK Fn14 block: 17

What do the screens show for `O=C(CC1C[C@H](C(=O)N2CCOCC2)[C@@]2(CCC3CCCC3)c3[nH]c4ccccc4c3CCN2C1=O)NCC12CC3CC(CC(C3)C1)C2` (stereo not given in full)?
EBV LMP1 NFkB: 12; TROY signal inh: 3; TWEAK Fn14 block: 50*

How did COc1ccc(Oc2nc3c(c(=O)n(C)c(=O)n3C)n2C)cc1 do in these assays?
HSP90 refold inh: 1; EBV LMP1 NFkB: 8; HSF1 activator: -12; TROY signal inh: -2; HSF1 inh: -16; TWEAK Fn14 block: 35

How did O=C(NCC(c1ccco1)N1CCCC1)c1cc2cc(Cl)ccc2o1 (stereo not given) do in these assays?
EBV LMP1 NFkB: 2; TROY signal inh: -17; TWEAK Fn14 block: 5

What do the screens show for `COc1ccc(CN(C(=O)CSc2nnc(-c3ccc(F)cc3)o2)c2ccc(F)cc2)cc1`?
HSP90 refold inh: 4; EBV LMP1 NFkB: 2; HSF1 activator: 9; TROY signal inh: 1; HSF1 inh: 10; TWEAK Fn14 block: 10

What do the screens show for `Cc1nc(C)c(-c2csc(Nc3ccccn3)n2)s1`?
HSP90 refold inh: 4; EBV LMP1 NFkB: -1; HSF1 activator: 43; TROY signal inh: -4; HSF1 inh: 24; TWEAK Fn14 block: 55*

Results for CC(=O)Nc1ccc(S(=O)(=O)NCc2ccc(C(=O)NCc3ccc4c(c3)OCO4)cc2)cc1 ?
HSP90 refold inh: 3; EBV LMP1 NFkB: 9; HSF1 activator: -72; TROY signal inh: -27; HSF1 inh: -62*; TWEAK Fn14 block: -22

How did COc1cccc(N/C=C/C(=O)c2ccc(Br)cc2)c1 do in these assays?
HSP90 refold inh: -2; EBV LMP1 NFkB: -31; HSF1 activator: 4; TROY signal inh: -46; HSF1 inh: 10; TWEAK Fn14 block: 31

What do the screens show for `COc1ccc(NS(=O)(=O)c2ccc(N/N=C(\C)c3ccncc3)c([N+](=O)[O-])c2)cc1`?
HSP90 refold inh: -2; EBV LMP1 NFkB: 21; HSF1 activator: 47; TROY signal inh: 37; HSF1 inh: 20; TWEAK Fn14 block: 74*

What do the screens show for `Cc1ccc(NC(=O)Nc2ccc3c(c2)nc(C)n3C)cc1`?
HSP90 refold inh: 7; EBV LMP1 NFkB: -4; HSF1 activator: 15; TROY signal inh: -30; HSF1 inh: 0; TWEAK Fn14 block: 21

How did CCn1c(SCC(=O)NCC2CCCO2)nnc1-c1c[nH]c2ccccc12 (stereo not given) do in these assays?
HSP90 refold inh: -3; EBV LMP1 NFkB: 4; HSF1 activator: -13; HSF1 inh: 0; TWEAK Fn14 block: 63*

What do the screens show for `CCOc1cccc(C2C(C(=O)c3cccs3)=C(O)C(=O)N2Cc2cccnc2)c1` (stereo not given)?
HSP90 refold inh: 0; EBV LMP1 NFkB: -1; HSF1 activator: 4; TROY signal inh: -25; HSF1 inh: 4; TWEAK Fn14 block: 1

How did COc1cccc(C(=O)Nc2ccc(N(C)C)cc2)c1OC do in these assays?
HSP90 refold inh: 1; EBV LMP1 NFkB: -7; HSF1 activator: 71*; TROY signal inh: -47; HSF1 inh: 35; TWEAK Fn14 block: 10

How did Cc1cc(NC(=O)c2ccc3c(c2)OCO3)no1 do in these assays?
HSP90 refold inh: 6; EBV LMP1 NFkB: -1; HSF1 activator: 13; TROY signal inh: -32; HSF1 inh: 6; TWEAK Fn14 block: 11

What do the screens show for `CSc1ccc(CNC(=O)C2(C)CCCN(C(C)C)C2)cc1` (stereo not given)?
TROY signal inh: -15; TWEAK Fn14 block: 25

Results for CCCN1Cc2cccc(C(=O)N3CCN(c4ccc(OC)cc4)CC3)c2C1=O ?
HSP90 refold inh: 0; EBV LMP1 NFkB: -25; HSF1 activator: -69; TROY signal inh: -4; HSF1 inh: -60*; TWEAK Fn14 block: -2

What do the screens show for `CCOC(=O)C1=C(c2ccccc2)NC(N)=NC1c1ccc(OCc2ccc(Cl)cc2)c(OC)c1` (stereo not given)?
HSP90 refold inh: 8; EBV LMP1 NFkB: -5; HSF1 activator: 71*; TROY signal inh: -22; HSF1 inh: 38; TWEAK Fn14 block: 23

What do the screens show for `CCOc1c(Br)cc(C(=O)Nc2cccc(S(=O)(=O)N3CCOCC3)c2)cc1OC`?
EBV LMP1 NFkB: -1; TROY signal inh: 2; TWEAK Fn14 block: 24

Results for CC(=O)Oc1ccc(OC(C)=O)c(SCCCCCCl)c1 ?
HSP90 refold inh: 1; EBV LMP1 NFkB: -72; HSF1 activator: -96; TROY signal inh: -15; HSF1 inh: -96*; TWEAK Fn14 block: 76*

Results for O=S(=O)(Nc1ccc2c(c1)OCCO2)c1cccs1 ?
HSP90 refold inh: 9; EBV LMP1 NFkB: 13; HSF1 activator: -65; TROY signal inh: 74*; HSF1 inh: -63*; TWEAK Fn14 block: 90*

How did O=C(N/N=C/C=C/c1ccccc1[N+](=O)[O-])c1ccncc1 do in these assays?
HSP90 refold inh: 0; EBV LMP1 NFkB: -11; HSF1 activator: -11; TROY signal inh: 14; HSF1 inh: -1; TWEAK Fn14 block: -2

How did CN1C(=O)N(C)c2ccc(C=O)c3cccc1c23 do in these assays?
HSP90 refold inh: 1; EBV LMP1 NFkB: 86*; HSF1 activator: -2; TROY signal inh: 6; HSF1 inh: -1; TWEAK Fn14 block: -25

What do the screens show for `COc1cccc(CNC(=O)[C@H](C)NC(=O)N2CC(=O)Nc3ccccc32)c1`?
EBV LMP1 NFkB: -4; TROY signal inh: 6; TWEAK Fn14 block: -8

Compound activity as filed in PubChem.
